Data on five molecules can be found in PubChem BioAssay (EPA / NIEHS).

The structures appear in SMILES notation. Calls of active or inactive are those of the source. How the source made its calls: active means hit-call score of the fitted dose curve at least 0.9, where 1 is the maximum; inactive means score below 0.9.

What all share (details): mRNA level, 48 h; actives raise or lower the signal
Read-out in test [1]: Fatty acid synthase (Homo sapiens) (UniProt P49327)
Nature of the test: LTEA_HepaRG_FASN: Life Technologies and Expression Analysis (LTEA) Assay for Fatty Acid Synthase (FASN) using HepaRG (AID 2283448). A digest of the protocol:
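Transcript-level assay: HepaRG liver cells are treated for 48 h across an eight-point range topping at 100 uM, and FASN mRNA, normalized to three housekeeping genes, is compared with DMSO controls in both directions.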

Read-out in test [2]: Cyclin Dependent Kinase Inhibitor 1A (CDKN1A), CDKN1A (gene 1026)
Nature of the test: LTEA_HepaRG_CDKN1A: Life Technologies and Expression Analysis (LTEA) Assay for Cyclin Dependent Kinase Inhibitor 1A (CDKN1A) using HepaRG (AID 2283450). A digest of the protocol: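 Read-out is CDKN1A mRNA by TaqMan qRT-PCR, normalized to three housekeeping genes and fitted in both directions against the DMSO baseline. Human HepaRG cells were treated 48 h with test chemicals up to 100 uM in half-log steps, 0.5% DMSO.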

Read-out in test [3]: Cyclin D1 (CCND1), CCND1 (gene 595)
Nature of the test: LTEA_HepaRG_CCND1: Life Technologies and Expression Analysis (LTEA) Assay for Cyclin D1 (CCND1) using HepaRG (AID 2283451). A digest of the protocol:
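HepaRG plated 48 h, medium switched to serum-free induction medium, chemicals added in duplicate (top 100 uM, half-log steps, 0.5% DMSO) for 48 h, cells lysed, RNA measured by TaqMan qRT-PCR.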

Read-out in test [4]: catalase (CAT), CAT (gene 847)
Nature of the test: LTEA_HepaRG_CAT: Life Technologies and Expression Analysis (LTEA) Assay for catalase (CAT) using HepaRG (AID 2283452). The gist of the method: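 Differentiated HepaRG cells in serum-free induction medium were dosed 48 h in duplicate, eight half-log concentrations from 100 uM in 0.5% DMSO. Transcript measured by TaqMan qRT-PCR, normalised to ACTB/GAPDH/POLR2A, fitted bidirectionally against DMSO.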

Read-out in test [5]: flavin-containing dimethylaniline monooxygenases 3 (FMO3), FMO3 (gene 2328)
Nature of the test: LTEA_HepaRG_FMO3: Life Technologies and Expression Analysis (LTEA) Assay for flavin-containing dimethylaniline monooxygenases 3 (FMO3) using HepaRG (AID 2283453). A digest of the protocol:
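HepaRG, 48 h exposure, 8-pt half-log series from 100 uM, 0.5% DMSO vehicle, duplicates; FMO3 transcript by Fluidigm TaqMan qRT-PCR, housekeeping-normalized; gain/loss fit vs DMSO.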

Read-out in test [6]: Cytochrome P450 (CYP1A1), CYP1A1 (gene 1543)
Nature of the test: LTEA_HepaRG_CYP1A1: Life Technologies and Expression Analysis (LTEA) Assay for Cytochrome P450 (CYP1A1) using HepaRG (AID 2283454). The gist of the method:
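HepaRG, 48 h post-plating switched to serum-free induction medium; 8-pt conc-response (top 100 uM, half-log, 0.5% DMSO), duplicates, 48 h. Lysis in RLT, TaqMan qRT-PCR for CYP1A1; gain or loss vs DMSO.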

Read-out in test [7]: CFLAR gene, CFLAR (gene 8837)
Nature of the test: LTEA_HepaRG_CFLAR: Life Technologies and Expression Analysis (LTEA) Assay for CFLAR gene using HepaRG (AID 2283455). The gist of the method:
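HepaRG cells were plated for 48 h, switched to serum-free induction medium, then exposed in duplicate for 48 h to 8 concentrations (top 100 uM, half-log steps, 0.5% DMSO). CFLAR mRNA was measured by qRT-PCR, normalized to ACTB, GAPDH and POLR2A.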

Read-out in test [8]: Forkhead box O1 (FOXO1), FOXO1 (gene 2308)
Nature of the test: LTEA_HepaRG_FOXO1: Life Technologies and Expression Analysis (LTEA) Assay for Forkhead box O1 (FOXO1) using HepaRG (AID 2283456). The gist of the method: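 Differentiated human HepaRG cells in serum-free induction medium were exposed in duplicate for 48 h to eight half-log concentrations (top 100 uM, 0.5% DMSO). FOXO1 mRNA was measured by TaqMan qRT-PCR, normalised to ACTB, GAPDH and POLR2A, and fitted bidirectionally against DMSO.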

Read-out in test [9]: growth arrest and DNA damage 45 (GADD45A), GADD45A (gene 1647)
Nature of the test: LTEA_HepaRG_GADD45A: Life Technologies and Expression Analysis (LTEA) Assay for growth arrest and DNA damage 45 (GADD45A) using HepaRG (AID 2283458). A digest of the protocol: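 Human HepaRG liver cells are treated in duplicate for 48 h with chemicals in 0.5% DMSO, highest concentration 100 uM. Expression is read by qRT-PCR and analyzed in both directions against vehicle.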

Read-out in test [10]: Forkhead box O3 (FOXO3), FOXO3 (gene 2309)
Nature of the test: LTEA_HepaRG_FOXO3: Life Technologies and Expression Analysis (LTEA) Assay for Forkhead box O3 (FOXO3) using HepaRG (AID 2283459). A digest of the protocol:
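Differentiated human HepaRG cells in serum-free induction medium were exposed in duplicate for 48 h to eight half-log concentrations up to 100 uM in 0.5% DMSO. FOXO3 mRNA was quantified by qRT-PCR, normalized to ACTB, GAPDH and POLR2A, with bidirectional fitting versus DMSO.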

Read-out in test [11]: ABC Transporter (ABCB1), ABCB1 (gene 5243)
Nature of the test: LTEA_HepaRG_ABCB1: Life Technologies and Expression Analysis (LTEA) Assay for ABC Transporter (ABCB1) using HepaRG (AID 2283460). A digest of the protocol: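 Differentiated human HepaRG cells, plated 48 h then switched to serum-free induction medium, were exposed in duplicate to eight half-log concentrations up to 100 uM in 0.5% DMSO for 48 h. ABCB1 mRNA was measured by TaqMan qRT-PCR, normalized to ACTB/GAPDH/POLR2A.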

Read-out in test [12]: growth arrest and DNA damage 45 (GADD45B), GADD45B (gene 4616)
Nature of the test: LTEA_HepaRG_GADD45B: Life Technologies and Expression Analysis (LTEA) Assay for growth arrest and DNA damage 45 (GADD45B) using HepaRG (AID 2283461). The gist of the method:
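HepaRG, ~100,000 cells/well, 48 h plating; serum-free induction medium; cpd 100 uM top, half-log x8, 0.5% DMSO, duplicate, 48 h; lysis in RLT, RNA isolation, qRT-PCR; norm ACTB/GAPDH/POLR2A; bidirectional fit vs DMSO.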

Read-out in test [13]: ABC Transporter (ABCC3), ABCC3 (gene 8714)
Nature of the test: LTEA_HepaRG_ABCC3: Life Technologies and Expression Analysis (LTEA) Assay for ABC Transporter (ABCC3) using HepaRG (AID 2283462). The gist of the method: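 Human HepaRG, 48 h dosing, 8-pt half-log series from 100 uM, 0.5% DMSO vehicle, duplicates. ABCC3 mRNA by TaqMan qRT-PCR, housekeeping-normalized; bidirectional curve fit vs DMSO.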

Read-out in test [14]: ABC Transporter (ABCB11), ABCB11 (gene 8647)
Nature of the test: LTEA_HepaRG_ABCB11: Life Technologies and Expression Analysis (LTEA) Assay for ABC Transporter (ABCB11) using HepaRG (AID 2283463). A digest of the protocol: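 Differentiated human HepaRG cells were exposed for 48 h in serum-free induction medium to eight half-log concentrations up to 100 uM in 0.5% DMSO. ABCB11 mRNA was quantified by qRT-PCR, normalized to ACTB, GAPDH and POLR2A, and fitted bidirectionally versus DMSO.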

Read-out in test [15]: ABC Transporter (ABCC2), ABCC2 (gene 1244)
Nature of the test: LTEA_HepaRG_ABCC2: Life Technologies and Expression Analysis (LTEA) Assay for ABC Transporter (ABCC2) using HepaRG (AID 2283464). A digest of the protocol:
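HepaRG, 48 h post-plating; serum-free induction medium; cpd 8-pt, 100 uM top, half-log, 0.5% DMSO, duplicate, 48 h. Readout: ABCC2 mRNA by qRT-PCR, norm. ACTB/GAPDH/POLR2A. Bidirectional fit vs DMSO baseline.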

Read-out in test [16]: Broad substrate specificity ATP-binding cassette transporter ABCG2 (Homo sapiens) (UniProt Q9UNQ0)
Nature of the test: LTEA_HepaRG_ABCG2: Life Technologies and Expression Analysis (LTEA) Assay for ABC Transporter (ABCG2) using HepaRG (AID 2283465). A digest of the protocol:
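Differentiated HepaRG cells in serum-free induction medium were exposed for 48 h, in duplicate, to eight half-log concentrations up to 100 uM in 0.5% DMSO. ABCG2 mRNA was measured by TaqMan qRT-PCR, normalized to ACTB, GAPDH and POLR2A, and fitted bidirectionally versus DMSO.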

Read-out in test [17]: ATP-citrate lyase (ACLY), ACLY (gene 47)
Nature of the test: LTEA_HepaRG_ACLY: Life Technologies and Expression Analysis (LTEA) Assay for ATP-citrate lyase (ACLY) using HepaRG (AID 2283466). The gist of the method: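 Differentiated human HepaRG cells in serum-free induction medium exposed 48 h, in duplicate, to eight half-log concentrations from 100 uM top in 0.5% DMSO; ACLY mRNA measured by qRT-PCR, normalized to ACTB, GAPDH, POLR2A, fitted bidirectionally versus DMSO.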

Read-out in test [18]: Peroxisomal acyl-coenzyme A oxidase 1 (ACOX1) gene, ACOX1 (gene 51)
Nature of the test: LTEA_HepaRG_ACOX1: Life Technologies and Expression Analysis (LTEA) Assay for Peroxisomal acyl-coenzyme A oxidase 1 (ACOX1) gene using HepaRG (AID 2283467). A digest of the protocol: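 Differentiated human HepaRG cells were exposed in duplicate for 48 h in serum-free induction medium to eight half-log concentrations up to 100 uM in 0.5% DMSO. ACOX1 mRNA was then quantified by TaqMan qRT-PCR, normalized to ACTB, GAPDH and POLR2A.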

Sequence of Broad substrate specificity ATP-binding cassette transporter ABCG2 (Homo sapiens) (Q9UNQ0 whole entry, looked up): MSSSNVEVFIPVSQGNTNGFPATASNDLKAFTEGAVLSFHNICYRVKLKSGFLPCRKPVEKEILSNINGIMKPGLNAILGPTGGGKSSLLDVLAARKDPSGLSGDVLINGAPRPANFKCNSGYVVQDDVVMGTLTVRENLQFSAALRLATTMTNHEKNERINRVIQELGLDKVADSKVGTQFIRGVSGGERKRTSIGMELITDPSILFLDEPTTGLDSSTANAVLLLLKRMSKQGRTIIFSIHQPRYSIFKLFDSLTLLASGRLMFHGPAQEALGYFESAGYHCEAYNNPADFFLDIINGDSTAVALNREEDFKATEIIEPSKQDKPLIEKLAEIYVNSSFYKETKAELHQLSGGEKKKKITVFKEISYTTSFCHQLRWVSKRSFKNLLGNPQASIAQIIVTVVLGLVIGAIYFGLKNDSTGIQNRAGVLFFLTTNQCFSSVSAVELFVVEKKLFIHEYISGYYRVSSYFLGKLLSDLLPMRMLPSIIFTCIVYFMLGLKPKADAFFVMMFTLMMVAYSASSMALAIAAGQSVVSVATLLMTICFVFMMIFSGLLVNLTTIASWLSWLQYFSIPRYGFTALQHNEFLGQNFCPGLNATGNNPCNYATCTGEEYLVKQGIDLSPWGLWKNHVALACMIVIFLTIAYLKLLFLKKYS
Sequence of Fatty acid synthase (Homo sapiens) (P49327 whole entry, looked up): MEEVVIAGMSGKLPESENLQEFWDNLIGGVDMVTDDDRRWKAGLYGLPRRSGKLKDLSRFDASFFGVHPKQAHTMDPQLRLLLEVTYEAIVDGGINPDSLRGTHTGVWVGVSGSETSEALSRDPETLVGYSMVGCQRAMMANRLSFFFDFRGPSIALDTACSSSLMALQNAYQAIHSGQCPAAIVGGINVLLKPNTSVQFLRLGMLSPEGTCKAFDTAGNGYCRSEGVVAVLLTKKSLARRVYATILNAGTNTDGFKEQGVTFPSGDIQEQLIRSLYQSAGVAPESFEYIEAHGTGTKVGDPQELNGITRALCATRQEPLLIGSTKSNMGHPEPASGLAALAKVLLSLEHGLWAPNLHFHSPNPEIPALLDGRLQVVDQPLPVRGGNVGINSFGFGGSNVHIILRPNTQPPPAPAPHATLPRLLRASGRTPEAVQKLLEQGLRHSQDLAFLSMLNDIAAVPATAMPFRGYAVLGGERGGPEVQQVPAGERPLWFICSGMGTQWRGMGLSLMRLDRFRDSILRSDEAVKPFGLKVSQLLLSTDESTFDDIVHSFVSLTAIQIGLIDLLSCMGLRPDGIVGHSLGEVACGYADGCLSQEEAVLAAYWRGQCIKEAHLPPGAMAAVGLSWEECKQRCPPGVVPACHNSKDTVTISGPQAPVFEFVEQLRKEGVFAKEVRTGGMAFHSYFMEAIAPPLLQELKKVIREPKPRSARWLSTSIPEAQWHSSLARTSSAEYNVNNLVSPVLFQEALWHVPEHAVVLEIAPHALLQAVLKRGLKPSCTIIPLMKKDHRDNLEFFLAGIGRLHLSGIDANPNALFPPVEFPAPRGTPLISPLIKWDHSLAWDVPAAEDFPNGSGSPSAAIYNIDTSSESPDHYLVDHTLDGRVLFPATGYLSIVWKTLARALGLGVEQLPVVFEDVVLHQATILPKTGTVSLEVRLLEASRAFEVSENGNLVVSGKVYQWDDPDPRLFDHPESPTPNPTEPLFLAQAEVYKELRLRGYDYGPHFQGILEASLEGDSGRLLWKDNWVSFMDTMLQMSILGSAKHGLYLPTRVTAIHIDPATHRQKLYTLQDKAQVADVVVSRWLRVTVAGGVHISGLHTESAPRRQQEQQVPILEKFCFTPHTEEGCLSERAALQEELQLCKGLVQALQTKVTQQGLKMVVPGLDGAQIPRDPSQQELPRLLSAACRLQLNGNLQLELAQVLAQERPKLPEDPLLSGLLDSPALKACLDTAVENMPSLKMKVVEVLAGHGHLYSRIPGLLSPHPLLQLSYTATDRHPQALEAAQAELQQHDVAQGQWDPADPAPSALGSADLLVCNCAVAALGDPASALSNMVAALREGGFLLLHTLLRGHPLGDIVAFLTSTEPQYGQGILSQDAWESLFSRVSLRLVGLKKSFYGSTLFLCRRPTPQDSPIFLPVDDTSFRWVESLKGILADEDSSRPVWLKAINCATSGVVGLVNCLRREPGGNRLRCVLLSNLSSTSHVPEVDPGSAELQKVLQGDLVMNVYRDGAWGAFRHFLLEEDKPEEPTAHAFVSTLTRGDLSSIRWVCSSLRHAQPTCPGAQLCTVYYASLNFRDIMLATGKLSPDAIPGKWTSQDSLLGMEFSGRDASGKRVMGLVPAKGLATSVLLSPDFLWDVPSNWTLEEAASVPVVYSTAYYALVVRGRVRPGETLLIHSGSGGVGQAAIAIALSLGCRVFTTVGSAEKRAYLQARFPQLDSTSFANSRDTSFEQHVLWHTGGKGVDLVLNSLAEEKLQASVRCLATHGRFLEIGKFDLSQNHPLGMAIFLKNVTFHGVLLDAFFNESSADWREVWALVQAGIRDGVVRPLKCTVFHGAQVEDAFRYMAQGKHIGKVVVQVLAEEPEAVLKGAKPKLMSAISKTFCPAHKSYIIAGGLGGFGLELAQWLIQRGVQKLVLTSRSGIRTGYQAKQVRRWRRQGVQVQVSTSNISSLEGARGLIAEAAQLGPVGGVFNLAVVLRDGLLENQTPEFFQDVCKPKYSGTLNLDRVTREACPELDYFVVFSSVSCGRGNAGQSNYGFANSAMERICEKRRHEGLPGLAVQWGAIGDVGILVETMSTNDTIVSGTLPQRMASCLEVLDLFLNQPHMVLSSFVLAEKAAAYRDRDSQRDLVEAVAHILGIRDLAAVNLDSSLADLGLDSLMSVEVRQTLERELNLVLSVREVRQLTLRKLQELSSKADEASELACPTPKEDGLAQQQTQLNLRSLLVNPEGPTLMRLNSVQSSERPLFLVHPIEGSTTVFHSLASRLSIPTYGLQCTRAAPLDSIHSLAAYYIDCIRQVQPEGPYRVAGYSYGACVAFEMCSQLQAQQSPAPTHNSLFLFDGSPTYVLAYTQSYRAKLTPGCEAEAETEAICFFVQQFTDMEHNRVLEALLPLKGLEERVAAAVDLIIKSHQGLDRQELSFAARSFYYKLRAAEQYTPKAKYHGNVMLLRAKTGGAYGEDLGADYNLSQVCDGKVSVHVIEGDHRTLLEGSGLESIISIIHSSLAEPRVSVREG

As a reminder, the AC50 is the midpoint of the concentration-response curve, whichever way the signal moves. As for `CCCCSP(=O)(SCCCC)SCCCC`, the molecule was classed as inactive in test [1], in test [2], in test [3], in [4], in test [5] and in test [7]. Also, the molecule was classed as inactive in [8], in test [9], in test [10], in test [12], in test [13] and in test [15]. The result in test [17] and in [18] was inactive. Besides, the AC50 was 27.6 µM (active) in test [6], 50 µM (active) in [11], 73.9 µM (active) in test [14] and 50 µM (active) in test [16].

As to `CCOP(=S)(OCC)Oc1ccc([N+](=O)[O-])cc1`, the molecule was classed as inactive in test [2], in test [3], in [4], in test [5], in test [7] and in test [8]. In addition, the molecule was classed as inactive in [9], in test [10], in test [11], in [12], in [13] and in test [14]. In addition, the molecule was classed as inactive in test [15], in test [16], in test [17] and in test [18]. Besides, the half-maximal activity concentration (AC50) in test [6] is 15.4 µM (active).

For the molecule `CSc1nnc(C(C)(C)C)c(=O)n1N`, the outcome in test [1], in test [2], in test [3], in [4], in [5] and in test [6] was inactive. Besides, the outcome in test [7], in test [8], in test [9], in test [10], in test [11] and in test [12] was inactive. Also, the molecule was classed as inactive in [13], in test [14], in test [15], in test [16], in test [17] and in test [18].

As for `CCc1cnc(C2=NC(C)(C(C)C)C(=O)N2)c(C(=O)O)c1` (centres undefined), the outcome in test [1], in [2], in [3], in [4], in [5] and in test [6] was inactive. For the same molecule, the molecule was classed as inactive in test [7], in test [8], in test [9], in [10], in [11] and in [12]. In addition, the outcome in test [13], in [14], in test [15], in [16], in test [17] and in test [18] was inactive.

For the molecule `CON=C(C(=O)OC)c1ccccc1CON=C(C)c1cccc(C(F)(F)F)c1`, the molecule was classed as inactive in test [1], in [2], in test [3], in [4], in test [5] and in test [7]. Further, the molecule was called inactive in test [8], in [9], in test [10], in test [11], in test [12] and in test [13]. Further, the molecule was classed as inactive in [15], in test [16], in test [17] and in [18]. Moreover, the AC50 is 50 µM (active) in [6] and 85.5 µM (active) in test [14].
